The list shows a part of the results. A number with no mark means an inactive call.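 The calls were made as follows: active = mean activation over three repeats above the cutoff from the earlier oxytocin receptor agonist screen (cut at about 20% in these data); inactive = the rest.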
These molecules were tested against Oxytocin receptor (Homo sapiens) (UniProt P30559) (assay: human OXTR agonists, counter-screen for V1R agonist project, fluorescence, CHO-OTR cells, triplicate (AID 434969;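 also: peak over minimum fluorescence ratio within a 100 second FLIPR read; 0% = DMSO only wells and 100% = oxytocin high control wells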)). Conditions: Fluo-8 calcium fluorescence, at 3 µM, stronger effect = higher value.
Oxytocin receptor (Homo sapiens), sequence (P30559 whole entry, looked up): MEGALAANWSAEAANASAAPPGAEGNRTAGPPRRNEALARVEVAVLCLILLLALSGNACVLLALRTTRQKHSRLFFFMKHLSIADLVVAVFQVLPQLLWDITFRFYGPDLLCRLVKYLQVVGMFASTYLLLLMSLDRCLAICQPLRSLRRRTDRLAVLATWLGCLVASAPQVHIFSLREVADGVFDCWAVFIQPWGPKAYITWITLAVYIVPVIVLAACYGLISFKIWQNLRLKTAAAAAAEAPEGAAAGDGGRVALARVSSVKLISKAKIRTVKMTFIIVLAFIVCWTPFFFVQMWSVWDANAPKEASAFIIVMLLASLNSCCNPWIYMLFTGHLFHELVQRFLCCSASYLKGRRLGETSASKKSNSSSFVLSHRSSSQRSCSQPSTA

| Compound | activation [%] |
| --- | --- |
| Fc1cccc(Cl)c1COc1ccc(-c2nnco2)cc1 | -0.58 |
| CC1(C)S[C@@H]2[C@H](N=CN3CCCCCC3)C(=O)N2[C@H]1C(=O)O | 0.49 |
| CCN(CC)c1ccc(/C=N/NC(=O)c2cnccn2)c(O)c1 | 9.1 |
| CCN(CC)c1ccc2cc(C(N)=O)/c(=N\NC(=O)c3ccncc3)oc2c1 | 15.6 |
| Cc1cc(C)c(/C=C2\C(=O)Nc3ccccc32)[nH]1 | 16.6 |
| O=C(c1ccccc1)c1ccc(OCC(O)CN2CCCC2)cc1 (stereo not drawn) | 2.06 |
| O=c1c2cc(Br)ccc2nc(-c2cccc(Cl)c2)n1O | 15.4 |
| O=C(CN1CCN(c2cccc(Cl)c2)CC1)Nc1ccc(S(=O)(=O)N2CCOCC2)cc1 | 5.65 |

From PubChem BioAssay AID434969 (The Scripps Research Institute Molecular Screening Center, 2010)
